Source: PubChem (National Center for Advancing Translational Sciences (NCATS))
Sfp inh – qHTS Assay for Inhibitors of Bacillus subtilis Sfp phosphopantetheinyl transferase (PPTase); 4'-phosphopantetheinyl transferase ffp (Bacillus subtilis), Q9F4F7; Biochemical Sfp PPTase activity, qHTS; Potency, µM, for the others: largest response in the series, negative = inhibition, actives largely listed as inhibitors; 3.5% of 310,000 active;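 also: the enzyme is Sfp with the accession as filed and its product quenches rhodamine fluorescence; 0% = enzyme reaction without inhibitor and -100% = no enzyme wells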
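Step 1, compound plus 15 nM Sfp-PPTase, 15 min, room temperature. Step 2, add rhodamine-CoA (5 uM) and BHQ-2-YbbR (12.5 uM). Step 3, read 525/598 nm fluorescence at 0 and 30 min.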
BAZ2B block – qHTS Assay for Inhibitors of BAZ2B; AID 504333, 2011; Bromodomain adjacent to zinc finger domain protein 2B (Homo sapiens), Q9UIF8; Potency, µM (series often up to 114 µM), for the others: at the highest dose activity change, negative = inhibition, most hits filed as inhibitors; 4.4% of 360,000 active; AlphaScreen BAZ2B-H3K14Ac peptide displacement; also: % is scaled to controls: 0 for no effect and ±100 for the full control effect; nearly all actives have a fitted effect of over 60% in size
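Compounds, titrated to a top concentration of 110 uM, were incubated 30 min at room temperature with preformed BAZ2B/acetyl-K14 H3 peptide complex (50 nM each). Proximity signal was measured by AlphaScreen after 20 min with beads.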
HP1b chromo inh – HTS for Inhibitors of HP1-beta Chromodomain Interactions with Methylated Histone Tails; Chromobox protein homolog 1 (Homo sapiens), P83916; AlphaScreen HP1-beta / biotin-H3K9me3 peptide binding; Potency, µM (titrated, usually from 114 µM), for inactives: top-dose activity change, negative = inhibition, most hits filed as inhibitors; 0.56% of 390,000 active; also: nearly all actives have a fitted effect of over 70% in size
Target sequence (P83916 whole entry, looked up): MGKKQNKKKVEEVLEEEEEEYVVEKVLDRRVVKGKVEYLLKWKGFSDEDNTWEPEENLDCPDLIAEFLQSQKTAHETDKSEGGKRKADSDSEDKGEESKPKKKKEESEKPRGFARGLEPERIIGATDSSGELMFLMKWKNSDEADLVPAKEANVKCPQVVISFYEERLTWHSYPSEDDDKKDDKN
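Compound inhibition of the preformed complex between 50 nM HP1-beta and 50 nM biotinylated H3K9me3 peptide was read by AlphaScreen. Buffer was PBS pH 7.4 with 0.01% Tween-20. Incubations ran 30 min at room temperature, with 10 ug/mL donor/acceptor beads.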
G9a block – qHTS Assay for Inhibitors of Histone Lysine Methyltransferase G9a; Histone-lysine N-methyltransferase EHMT2 (Homo sapiens), Q96KQ7; G9a H3K9 monomethylation, AlphaScreen, 2 h; Potency, µM (highest dose often 102 µM), for inactives: at the top dose activity, negative = inhibition, usual class: inhibitors; 8.8% of 350,000 active; also: % is scaled to controls: 0 for no effect and ±100 for the full control effect; nearly all actives have a fitted effect of over 75% in size
Target sequence (Q96KQ7 913-1193 limits assumed): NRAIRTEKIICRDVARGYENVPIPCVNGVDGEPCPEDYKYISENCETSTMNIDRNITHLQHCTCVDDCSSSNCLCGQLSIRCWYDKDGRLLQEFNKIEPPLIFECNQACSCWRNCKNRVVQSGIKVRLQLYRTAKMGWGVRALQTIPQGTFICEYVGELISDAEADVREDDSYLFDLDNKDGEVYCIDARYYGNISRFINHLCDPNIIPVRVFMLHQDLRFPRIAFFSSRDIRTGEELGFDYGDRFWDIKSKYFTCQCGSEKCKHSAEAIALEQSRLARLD
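Using a bead-based AlphaScreen, monomethylated H3K9 product from 2 h room-temperature reactions (G9a 20 nM, peptide 500 nM, SAM 20 uM) was detected with 0.5 ug/mL rabbit anti-H3K9me1 antibody.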
JMJD2A Tudor inh – qHTS Assay for Inhibitors of JMJD2A-Tudor Domain | Lysine-specific demethylase 4A (Homo sapiens), O75164 | AlphaScreen JMJD2A-Tudor / H3K4me3 peptide binding | Potency, µM (highest dose often 114 µM), without a hit: top-dose activity change, negative = inhibition, most hits filed as inhibitors | 4.4% of 390,000 active; also: % is scaled to controls: 0 for no effect and ±100 for the full control effect; nearly all actives have a fitted effect of over 50% in size
L3MBTL1 block – qHTS Assay for the Inhibitors of L3MBTL1; Lethal(3)malignant brain tumor-like protein 1 (Homo sapiens), Q9Y468; AlphaScreen L3MBTL1–H3K9me1 peptide binding; Potency, µM (series often up to 57.1 µM), for inactives: at the top dose activity, negative = inhibition, most hits filed as inhibitors; 0.66% of 230,000 active; AID 485360, 2010; also: % is scaled to controls: 0 for no effect and ±100 for the full control effect; nearly all actives have a fitted effect of over 60% in size
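L3MBTL1 (50 nM) pre-complexed 30 min with biotinylated H3(1-15)K9me1 peptide (75 nM), then compounds added for 30 min at room temperature; AlphaScreen streptavidin donor/nickel chelate acceptor beads (10 ug/mL final) read after 30 min dark incubation.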
* hit, by the source's call; ? = inconclusive; . = not tested or not shown; ! = a repeat was not active; [ ] = another dose, or the depositor's remark. Rows were chosen to be rich in hits. Some 12% of all compounds tested hit in one or more screens of this group. Calls follow the shape of the dose curve; as a rule, active = well fitted curve in the direction sought with a large enough effect; inconclusive = small, poorly fitted or top-dose-only effect, or another doubt; inactive = no such curve, though single readings can be large; an effect the other way counts as inactive or inconclusive. Potency is read from the fitted curve at half-maximal effect.

SMILES	Sfp inh	BAZ2B block	HP1b chromo inh	G9a block	JMJD2A Tudor inh	L3MBTL1 block
Cc1cccc(CN2CCN(CCCc3ccccc3)CC2)c1	?	?	.	.	.	31%
CN1c2ccc(Cl)cc2-c2nc(SCC(=O)NCc3ccccc3)ncc2S1(=O)=O	.	3%	4%	3%[59 µM]	-10%	.
N#CC(=C(/N)Sc1ccccc1N)/C(C#N)=C(\N)Sc1ccccc1N	56µM*	.	.	13µM*	.	.
CCc1ccccc1NC(=O)Nc1nnc(N(C)Cc2ccccc2)s1	.	-8%	32%	-5%[59 µM]	-13%	.
CCOC(=O)c1ccc(N2CCN(c3ccccc3F)CC2)c(NC(=O)Nc2ccc(Cl)c(Cl)c2)c1	.	3%	-11%	-2%[59 µM]	-14%	.
CCN1CCN(C(=S)Nc2cccc([N+](=O)[O-])c2)CC1	-22%	-7%	5%	71µM*	-16%	-1%
O=C(c1cc2cc(Cl)ccc2[nH]1)N1CCc2ccccc2C1	1%	-18%[57.1 µM]	60%	50µM*	25%	.
CC1CCC/C(=N\NC(=S)Nc2ccccc2)C1 (stereo not drawn)	-13%	?	-13%	7.9µM*	79µM*	-11%
O=C(NC(Cc1ccccc1)C(=O)OCC(=O)N1CCc2ccccc21)c1ccco1 (stereo not drawn)	4%	-1%	9%	14µM*	-11%	-4%
CC(C)(C)c1ccc(NC(=O)C2=CN3CCS(=O)(=O)N=C3C=C2)cc1	.	12%	26%	7.1µM*	4%	3%
c1ccc(CSc2nnc(Cc3ccccn3)o2)cc1	-11%	-10%	31%	-5%	-25%	2%
COc1ccc(C(=O)N2CCN(c3ccc(C)cc3C)CC2)cc1OC	6%	-7%	28%	-18%	-15%	11%
CC1(C)CC(=O)C(C=Nc2ccc(O)c(N=CC3=C(O)CC(C)(C)CC3=O)c2)=C(O)C1	8%	-14%	43%	20µM*	-27%	8%
c1cncc(CNc2ncncc2-c2ccoc2)c1	79µM*	.	.	-14%[0.501 µM]	.	.
O=C(N/N=C/c1ccccc1)c1ccc(N2CCOCC2)c([N+](=O)[O-])c1	-10%	-37%	33%	-26%[59 µM]	-4%	-12%
Cc1ccc(S(=O)(=O)NCC(=O)N/N=C/c2ccc(Cl)cc2Cl)cc1	45µM*	-10%	12%	11%	-24%	-4%
CC(C)NC(=O)[C@@H]1C[C@H]1[C@@H](NC(=O)OCc1ccccc1)c1ccccc1	21%	.	.	.	.	.
O=C(NCc1ccc(F)cc1)c1cc2ccccc2o1	14%	-9%	40%	79µM*	1%	.
CC1=NN(c2ccc(C)cc2C)C(=O)C1C(c1ccccc1O)C1C(=O)N(c2ccc(C)cc2C)N=C1C (stereo not drawn)	-6%	-10%	4%	1%[59 µM]	-24%	-4%
